# PubChem BioAssay (NCI)
# Compounds without any hit were thinned out: in the full panel of roughly 83,000, 20% have a hit.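 Results are percent growth after 48 hours of single-concentration exposure. 100 means growth as in untreated cells, lower positive values show inhibition; negative values down to -100 show cell death.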 Values without a mark were called inactive. Activity calls are given as the source filed them. Rule for the calls: active = growth percent below 10; inactive = the rest.
# Tests used:
# Experiment in all cases: NCI-60 one-dose screen, 48 h (100 = growth as untreated, 0 = no growth, -100 = all killed)
# Details in all cases: 10 µM unless noted
# K-562 leukemia = tested on: K-562 leukemia
# MALME-3M melanoma = tested on: MALME-3M melanoma
# MDA-MB-231 breast = tested on: MDA-MB-231 breast
# RXF 393 renal = tested on: RXF 393 renal
# SF-268 CNS = tested on: SF-268 CNS
# SF-295 CNS = tested on: SF-295 CNS
# SF-539 CNS = tested on: SF-539 CNS
# UACC-257 melanoma = tested on: UACC-257 melanoma
# M14 melanoma = tested on: M14 melanoma
# HCT-15 colon = tested on: HCT-15 colon
# HT29 colon = tested on: HT29 colon
# SNB-75 CNS = tested on: SNB-75 CNS
# SNB-19 CNS = tested on: SNB-19 CNS
# U251 CNS = tested on: U251 CNS
# PC-3 prostate = tested on: PC-3 prostate
# SK-MEL-5 melanoma = tested on: SK-MEL-5 melanoma
# LOX IMVI melanoma = tested on: LOX IMVI melanoma
# SK-MEL-28 melanoma = tested on: SK-MEL-28 melanoma
# SK-MEL-2 melanoma = tested on: SK-MEL-2 melanoma
# UACC-62 melanoma = tested on: UACC-62 melanoma
SMILES,growth (K-562 leukemia),growth (MALME-3M melanoma),growth (MDA-MB-231 breast),growth (RXF 393 renal),growth (SF-268 CNS),growth (SF-295 CNS),growth (SF-539 CNS),growth (UACC-257 melanoma),growth (M14 melanoma),growth (HCT-15 colon),growth (HT29 colon),growth (SNB-75 CNS),growth (SNB-19 CNS),growth (U251 CNS),growth (PC-3 prostate),growth (SK-MEL-5 melanoma),growth (LOX IMVI melanoma),growth (SK-MEL-28 melanoma),growth (SK-MEL-2 melanoma),growth (UACC-62 melanoma) [%]
O=[N+]([O-])c1ccc(O)c2ncccc12,12.6%,38%,31.9%,41.6%,37.2%,23.1%,23.2%,16.5%,31.9%,21.3%,20%,48.5%,23.8%,17.2%,31.3%,15.3%,25.2%,29.1%,78.3%,–
CN(C)c1ccc(-c2c(NC(C)(C)C)nc3c(OCCc4ccccc4)cccn23)cc1,3.1% (active),12.9%,25.5%,-25.8% (active),56.6%,-12.7% (active),17.8%,3.18% (active),29.7%,0.0072% (active),10.2%,48.4%,19.3%,13.6%,0.316% (active),-69.4% (active),11.5%,35.1%,25.3%,–
CC(C)(O)c1cncc(-c2ccc3ncnc(N4CCc5cc(F)c(Cl)cc54)c3c2)c1,33.6%,16.1%,30.3%,-17% (active),26.1%,7.56% (active),4.86% (active),42.8%,32.2%,14.1%,20.8%,-20% (active),25.2%,42.6%,18.7%,13.4%,12.2%,24.8%,-1.1% (active),–
Nc1c(C(=O)Nc2ccc(C(F)(F)F)cc2)sc2nc(-c3cnccn3)cc(-c3cccs3)c12,35.5%,89%,66.2%,25.5%,78.6%,78.7%,-54.1% (active),95.8%,49.4%,78.6%,95%,34.2%,52.2%,79.5%,42.2%,90.1%,–,89.8%,101%,84.6
COc1cc(N=Cc2sc(Nc3nccs3)nc2O)cc(OC)c1OC,84.4%,79.2%,79.1%,99.5%,78.8%,69.9%,90.5%,92.6%,79.9%,71.4%,109%,73.6%,78.2%,84.7%,80.9%,87.6%,–,84.2%,74%,75.5
C/C(=C(/c1ccc(Cl)cc1)c1ccc(OCCN)cc1)c1ccc(C)cc1,90.8%,101%,94.4%,112%,100%,98.7%,93.8%,104%,102%,101%,111%,94.6%,92.6%,101%,94.6%,106%,105%,99.6%,112%,–
Cn1ccnc1C(=O)/C=C/c1ccc(NC(=O)Nc2ccccc2)cc1,7.81% (active),69.6%,-2.86% (active),-5.31% (active),3.22% (active),3.79% (active),-29.5% (active),80%,24.8%,12.4%,3.3% (active),17.1%,21.8%,2.77% (active),37.8%,77.9%,–,75.1%,102%,38.5
COc1cc(OC)c(S(=O)(=O)NNC(=O)c2ccncc2)cc1C(=O)/C=C/c1ccc(C)cc1,27.3%,95.5%,67.4%,82.9%,60.9%,107%,65.3%,99.6%,56.4%,85.3%,95.1%,73%,66.7%,68.1%,45.9%,94.2%,–,104%,109%,76.2
Cc1cccc2sc(/N=C(\N)C(Cl)(Cl)Cl)nc12,100%,102%,96.2%,120%,94.5%,94.4%,99.4%,104%,101%,102%,105%,81.6%,90.3%,95.1%,103%,99.6%,113%,112%,118%,–
CS(=O)(=O)c1ccc(-c2nc3ccccn3c2/C=N/Nc2nc(-c3ccc(Br)cc3)cs2)cc1,86.1%,128%,105%,99.7%,108%,102%,105%,122%,112%,92.6%,114%,114%,103%,107%,100%,96.5%,112%,103%,113%,–
O=C1Nc2cc(Cl)ccc2/C1=C\c1ccc(OCc2ccc(Br)cc2F)cc1,3.55% (active),-66.9% (active),-2.27% (active),-67.3% (active),-11.9% (active),-83.2% (active),-87.9% (active),8.13% (active),-43.9% (active),6.12% (active),0.627% (active),-72.8% (active),-41.3% (active),-68.5% (active),-57.1% (active),-12.1% (active),-92.8% (active),-63% (active),-42.8% (active),–
COc1ccc2[nH]cc(-c3cc(N)n4nc(-c5c[nH]c6ccc(OC)cc56)cc4n3)c2c1,-35.5% (active),-68.4% (active),-12.6% (active),-50.6% (active),-30% (active),25.2%,-89.7% (active),-21.8% (active),-78.3% (active),1.36% (active),-56.1% (active),106%,78.6%,-87.6% (active),5.09% (active),3.11% (active),-63.9% (active),-69.4% (active),72.5%,–
O=C1c2c(c3c4cc(Br)ccc4[nH]c3c3ccc4ccccc4c23)C(=O)N1CCO,71.6%,103%,75.3%,107%,105%,91.8%,90.9%,97.4%,103%,72.8%,89.9%,128%,85.6%,74.3%,83.3%,100%,66.4%,99.8%,110%,–
CCCCN1C(=O)/C(=c2\sc3n(c2=O)C2C(NN=3)N(CC)C(=O)N2CC)c2cc(Cl)ccc21 (centres undefined),25.3%,73.9%,58.3%,77%,75.4%,62.3%,59.4%,89.4%,70.3%,43.9%,88.4%,69.1%,90.8%,65.4%,71.2%,66%,75.6%,72.1%,79.9%,–
Clc1ccc2c(OCCCN3CCOCC3)c3oc4ccccc4c3nc2c1,19.8%,12.5%,32.3%,26.7%,38.3%,26%,22.9%,59.8%,30.3%,20.3%,25.2%,43.5%,41.9%,36.2%,50.7%,42.7%,12.9%,42.1%,78.2%,–
CCCSc1nc(Nc2ccc(/C(C)=N\NC(N)=S)cc2)c(C#N)c(-c2ccc(OC)cc2)n1,85.1%,49.2%,7.95% (active),10.8%,64.5%,42.2%,18.7%,93.7%,79.5%,75.7%,87.7%,56%,39.7%,17.1%,99.8%,58.2%,68%,79.8%,89.7%,–
